PubChem BioAssay AID588382 (National Center for Advancing Translational Sciences (NCATS), 2011)
The whole screen tested about 1,300 compounds, of which about 150 (12%) were called active. Inconclusive results (about 30%) are left out. The sample holds actives, similar compounds and a random draw of the others, so the mix is not that of the screen. Values without a mark were called inactive. The call rests on the fitted dose curve; in most records, active means well fitted cell-killing curve with a large enough effect; inconclusive means small, poorly fitted or top-dose-only effect, or effect the other way; inactive means flat fitted curve, though single readings scatter.

Test: qHTS of small molecules that selectively kill Giardia lamblia: Hit Validation in HepG2 cytotox;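 further: compound exposure lasted overnight at 37 deg C; nearly all actives have a fitted effect of over 55% in size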;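 on activity change, negative = cytotoxicity: viability measured as cellular ATP by ATPLite luminescence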
Conditions: cell viability; Potency: HepG2 cytotoxicity; series mostly up to 38.3 µM; activity change, negative = cytotoxicity: at the top concentration
How it was run: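 Counterscreen cytotoxicity: ATPLite luminescence (15 min, room temperature) measured in HepG2 cells exposed overnight at 37 deg C to pin-transferred compound (23 nL) after overnight pre-incubation.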
On the % scale 0 is the no-effect control and ±100 the full control effect; potency means the concentration at half of the fitted maximal effect.

Compound | activity change, negative = cytotoxicity [%] | Potency
O=[N+]([O-])c1ccc2c3n([n+]([O-])c2c1)CCN=C3c1ccc(Cl)cc1 | 16.8 | –
CCCCNC(=O)/C(=C\c1ccc([N+](=O)[O-])o1)NC(=O)c1ccccc1 | 14.1 | –
Cc1ncc([N+](=O)[O-])n1CCOC(=O)NC(NCc1ccccc1)C(Cl)(Cl)Cl (stereo unspecified) | 6.73 | –
Cc1c(Cl)cccc1N=c1c([N+](=O)[O-])nn(-c2ccccc2)n1O | 11.6 | –
O=[N+]([O-])c1ccc(CN2CCN(c3ccc(Cl)cc3)CC2)o1 | 2.99 | –
CCn1cc(-c2cc(C(=O)O)c3ccccc3n2)cn1 | – | 2.07 µM (active)
Cc1ccc([C@H]2C(C(=O)O)=CC[C@@H](c3ccc(C)cc3)N2S(=O)(=O)c2ccc(C)cc2)cc1 | 5.19 | –
CN(Cc1ccccc1)C(=O)c1ccc([N+](=O)[O-])o1 | 8.4 | –
CCOC(=O)C1CCN(c2ccc([N+](=O)[O-])c(C(C)=O)c2)CC1 | 16.6 | –
CC1(C)CC(N=c2cc(-c3ccccc3)oc3ccc(Cl)cc23)CC(C)(C)N1 | – | 8.26 µM (active)
O=C(CNc1cccc([N+](=O)[O-])c1)N/N=C/c1ccc([N+](=O)[O-])o1 | 1.19 | –
C[C@H]1CN=C(N(C)C)N1CCC1CCCC1 | 0.237 | –
O=C(Nc1ccc(N2CCN(Cc3ccccc3F)CC2)cc1)c1ccc([N+](=O)[O-])o1 | – | 2.93 µM (active)
CCOC(=O)N1C(C)CN(/[N+]([O-])=N/Oc2ccc([N+](=O)[O-])cc2[N+](=O)[O-])CC1C (stereo unspecified) | 5.98 | –
Cc1ncc([N+](=O)[O-])n1CCN1C(=O)c2ccccc2C1=O | 8.26 | –
COc1cc(SC)ccc1C(=O)Nc1nc2ccccc2[nH]1 | – | 2.07 µM (active)

Compound | activity change, negative = cytotoxicity [%] | Potency
Cc1c(NC(=O)c2cc(-c3ccc(Cl)c(Cl)c3)on2)c(=O)n(-c2ccccc2)n1C | 4.57 | –
COc1cc2sc(-c3ccccc3OC)c(-c3ccc(O)cc3)c2cc1OC | -0.122 | –
Cc1cc(C)nc(N/N=C/c2ccc(Cl)cc2)n1 | 5.19 | –
O=C(CSc1ccsc1[N+](=O)[O-])NCc1ccccc1 | 23.3 | –
O=C(Nc1nc2c(Cl)cccc2s1)c1ccc([N+](=O)[O-])o1 | -7.01 | –
O=C(CCCn1cnc([N+](=O)[O-])n1)Nc1cccc(Cl)c1Cl | 11.2 | –
O=C(Cc1ccc(-n2c(=O)c3sccc3n(CC(=O)Nc3ccccc3)c2=O)cc1)NCc1ccco1 | 10.6 | –
CCn1nc(-c2ccc(C)cc2)nc2c(=O)n(C)c(=O)nc1-2 | – | 5.21 µM (active)
N#Cc1c(N2CCN(c3ccc([N+](=O)[O-])cc3)CC2)[n+](=O)c2ccc(Cl)cc2n1[O-] | 8.84 | –
Cc1[nH]n(S(=O)(=O)c2ccccc2)c(=O)c1N=Nc1cccc(Cl)c1 | 1.32 | –
COc1cc2nc(N3CCN(C)CC3)nc(NC(C)C)c2cc1OC | -19.6 | –
Cc1c[n+]([O-])ccc1[N+](=O)[O-] | 1.35 | –
O=C(CSc1ccsc1[N+](=O)[O-])NC1CCCC1 | 4.61 | –
O=[N+]([O-])c1nn(-c2ccc3c(c2)OCCO3)n(O)c1=NCc1ccccc1Cl | 22.4 | –
COc1ccc(-c2cc(=O)c3ccccc3o2)cc1 | -16 | –
